Outcome data for 104 compounds are collected here from PubChem BioAssay AID504882 (Broad Institute, 2011).

The structures appear in SMILES notation. Screen size: about 1,200 compounds; about 290 (24%) were called active. Roughly 9% stayed inconclusive and do not appear here. How the calls were made is not given here. Not all results are given here. Entries with a potency or affinity are not part of this list.

This test is described as follows: cytotoxicity in EBV lymphoblastoid cells, dose response, cytotoxicity control, cell-based, plate reader, cherry-picks, set 2 (AID 504882). As to conditions: EBV lymphoblastoid cells (LCL) viability; series mostly up to 19.5 µM.
Take `O=C(O)c1cccc(Nc2ccnc(Nc3cccc(C(=O)O)c3)n2)c1`: the compound was called inactive. Next, `COc1ccc(Nc2oc(COc3ccccc3OC)nc2C#N)cc1`: “inactive”; `Cc1ccc(/C=C/C(=O)C2C(=O)c3ccccc3C2=O)cc1`: “inactive”; `COc1ccc(-c2nc(CS(=O)CC(=O)NCc3ccc(Cl)cc3)c(C)o2)cc1` (centres undefined): “inactive”. To `O=C(NCc1ccccc1)c1cccc(COc2ccc3c(c2)CCC3)c1` belongs “inactive”. Regarding `CC(C)Oc1ccc(C2CC(=O)NC2=O)cc1` (centres undefined), the outcome was inactive. Regarding `CCCCCc1ccc(-c2ccc(/C=C/C(=O)O)cc2)nc1`, the compound was classed as inactive. Turning to `O=C(NCCOc1ccccc1)c1ccc2c(c1)OCO2`, the compound was classed as inactive. Turning to `C(=N\Nc1ccc2ccccc2n1)/c1ccc2c(c1)OCO2`, the compound was called inactive. Next, `COc1ccc(/C=C2\SC(=O)N(CCCC(=O)Nc3ccc(C(=O)O)cc3)C2=O)cc1`: “inactive”; `Cc1cc(NC(=O)c2ccc(C)s2)n(-c2nc3ccccc3[nH]2)n1`: “inactive”. On to `N=c1c(-c2nc3ccccc3[nH]2)cc(C(=O)c2cccs2)nn1-c1ccccc1`, for which the outcome was inactive. For the compound `CSc1ccccc1C(=O)N1CCC2(CC1)CC(=O)c1ccccc1O2`, the result was inactive. As to `CS(=O)(=O)Nc1ccc(C2=NN(S(C)(=O)=O)C(c3ccccc3)C2)cc1` (centres undefined), the call was inactive. Next, `Cc1cccc(NC(=O)Nc2c(C)n(C)n(-c3ccccc3)c2=O)c1C`: “inactive”; `CCc1ccccc1NC(=O)COC(=O)c1c(C)nsc1NC`: “inactive”; `CCc1ccc(/C=C2\SC(=S)N(CCCC(=O)Nc3ccccn3)C2=O)cc1`: “inactive”. Next, `CCN1CCN(Cc2ccc(NC(=O)c3ccc(C)c(NC(=O)c4nccn4C)c3)cc2C(F)(F)F)CC1`: “inactive”; `CCN1CCN(Cc2ccc(NC(=O)c3ccc(C)c(NC(=O)c4ccno4)c3)cc2C(F)(F)F)CC1`: “inactive”.

On to `COC(=O)C(NS(=O)(=O)c1ccc(N2CCCC2=O)cc1)c1ccccc1` (centres undefined), for which the call was inactive. To `CC(=NNC(=S)N1CCCCCC1)c1cccc2cccnc12` belongs “inactive”; to `O=C(CSc1nnc(-c2cccc(S(=O)(=O)N3CCOCC3)c2)n1C1CCCCCC1)NCc1ccccc1`, “inactive”; to `N#CC(C#N)c1ccnc2ccccc12`, “inactive”.

`CC(CCc1ccco1)N(C)S(=O)(=O)c1csc(C(N)=O)c1` (centres undefined): the compound was classed as inactive.

As for `CC1CCCN(C(=O)COC(=O)c2n[nH]c3ccccc23)C1` (centres undefined), the result was inactive. To `CCN(C(=O)c1cccc(NC(=O)c2ccccc2)c1)C1CCCCC1` belongs “inactive”; to `Brc1cccc(CSc2nnc(-c3ccncc3)o2)c1`, “inactive”. In the case of `O=c1oc2ccccc2c(O)c1/C=N/c1ccccn1`, the call was inactive. In the case of `CCc1nn2cc(-c3ccccc3)nc2s1`, the call was inactive. For the compound `O=C(NCC1CCOCC1)c1ccc(OC2CCN(Cc3ccccn3)CC2)cc1`, the outcome was inactive. Take `Cc1ccc(C(=O)Nc2cccc(C(F)(F)F)c2)cc1NC(=O)c1ccno1`: the result was inactive. Next, `COc1cnc(-c2ccccn2)nc1Sc1ccccc1Cl`: “inactive”. Next, `CCOc1ccc(NC(=O)CCc2nnc3ccc(N4CCC5(CC4)OCCO5)nn23)cc1`: “inactive”. To `C[C@H](CO)N1C[C@H](C)[C@@H](CN(C)C(=O)NC2CCCCC2)Oc2c(NS(=O)(=O)c3cn(C)cn3)cccc2C1=O` belongs “inactive”. Turning to `CC1=CC(=NOC(=O)/C=C/c2ccccc2)C=C(C)C1=O`, the outcome was inactive. With `CCc1ccccc1N(CC(=O)NCc1ccco1)C(=O)c1snc(C(N)=O)c1N`, the outcome was inactive. For the compound `Oc1cccc(/C=N/NC(=S)NCCN2CCOCC2)c1O`, the compound was called inactive.

As for `Cc1ccc(C(=O)Nc2cccc(C(=O)N/N=C/c3ccccc3F)c2)cc1`, the compound was classed as inactive. Regarding `Cc1ccc(S(=O)(=O)N2c3ccccc3-c3c(ssc3=S)C2(C)C)cc1`, the compound was classed as inactive. Regarding `Cc1ccc(S(=O)(=O)N2CCN(C(=O)COC(=O)COc3ccc(Cl)cc3)CC2)c(C)c1`, the call was inactive. Next, `O=C(Nc1nnc(N2CCCCCC2)s1)c1cc(-c2ccc(Br)cc2)on1`: “inactive”; `O=C(c1ccc(COc2ccccc2Cl)o1)N1CCCC1`: “inactive”.

Take `Oc1c(N=NC(=S)Nc2ccccc2F)c2ccccc2n1Cc1ccc(F)cc1`: the call was inactive.

On to `COc1ccc(NC(=O)C2CCCN(S(=O)(=O)c3cccc4nonc34)C2)c(OC)c1` (centres undefined), for which the compound was called inactive. In the case of `CC1=C(CC(=O)O)c2cc(F)ccc2C1=Cc1ccc(S(C)(=O)=O)cc1`, the call was inactive. In the case of `Cc1cc(NCCCn2ccnc2)n2ncc(-c3ccccc3)c2n1`, the compound was called inactive. Turning to `CSc1nc(C)nc2c1c(=O)n(C)c(=O)n2C`, the outcome was inactive. Next, `Cc1ccc(S(=O)(=O)N2CCCCC2)cc1NC(=O)CNc1ccccc1N1CCCC1=O`: “inactive”. Regarding `COc1ccc(Nc2oc(COc3ccc(Cl)cc3)nc2C#N)cc1`, the outcome was inactive.

Turning to `COCC(=O)N1CCC(Oc2ccc(C(=O)N3C[C@H]4CC[C@H]3C4)cc2)CC1`, the call was inactive. For `O=C(CCS(=O)(=O)c1ccccc1)Nc1nccs1`, the result was inactive. To `COc1ccc(OC)c(NC(=O)COc2coc(CN3CCc4ccccc43)cc2=O)c1` belongs “inactive”.

Take `O=C(OCc1nc2ccccc2s1)[C@@H]1CCCN1S(=O)(=O)c1ccccc1F`: the outcome was inactive. For the compound `Cn1cccc1/C=C1\CC(C(C)(C)C)C/C(=C\c2cccn2C)C1=O` (centres undefined), the call was inactive. To `COc1ccccc1-n1c(-c2ccccc2)n[nH]c1=S` belongs “inactive”; to `CC(=O)c1ccc(-n2nnnc2SCC(=O)N2CCc3ccccc3C2)cc1`, “inactive”. Next, `CCN(Cc1ccncc1)C(=O)CCc1ccccc1`: “inactive”; `Cn1cccc1-c1cc(C(=O)N2CCc3c([nH]c4ccccc34)C2c2ccccn2)[nH]n1` (centres undefined): “inactive”; `Cc1ccc(CCNC(=O)Cc2ccc(NC3=NC4CS(=O)(=O)CC4S3)cc2)cc1` (centres undefined): “inactive”. To `Cn1c(=O)c2ncn(CC(=O)O)c2n(C)c1=O` belongs “inactive”; to `CCOc1cc(C(=O)OC(C)C(=O)Nc2ncc(Cl)cc2Cl)ccc1OCC(=O)N1CCOCC1` (centres undefined), “inactive”. For `CC(=O)N1c2ccc(S(=O)(=O)N3CCC(C(=O)N4CCN(c5ccc(Cl)cc5)CC4)CC3)cc2CC1C` (centres undefined), the result was inactive. Next, `O=C1c2cccc3c(O)ccc(c23)C(=O)N1c1ccc(Cl)cc1`: “inactive”; `C/C(=N\NS(=O)(=O)c1ccc([N+](=O)[O-])cc1)c1cccs1`: “inactive”. Regarding `COc1cccc(/C=N/Nc2ncnc(N)c2[N+](=O)[O-])c1OC`, the result was inactive. Regarding `COc1cccc(C(=O)O/N=C(\N)c2ccccn2)c1OC`, the call was inactive. Next, `COc1cccc(-c2nc(NCc3ccccc3)c3ccccc3n2)c1O`: “inactive”; `O=C(O)c1ccc(-n2cncn2)c([N+](=O)[O-])c1`: “inactive”. To `O=c1c([N+](=O)[O-])cn(Cc2ccccc2)c(=O)n1Cc1ccccc1` belongs “inactive”; to `COc1cc(C(c2sc3nc(C)nn3c2O)N2CCc3ccccc3C2)cc(OC)c1OC` (centres undefined), “inactive”; to `COc1cccc(C2Nc3ccc4ccccc4c3C3=C2C(=O)CC(C)(C)C3)c1OCC(=O)O` (centres undefined), “inactive”. In the case of `Cc1c(C=O)c2ccccn2c1C(=O)c1ccccc1Cl`, the result was inactive. Next, `Clc1ccc(-c2nnc(NC3=NCCCCC3)o2)cc1`: “inactive”; `C[C@@H](OC(=O)c1[nH]cnc1C(=O)N1CCc2ccccc2C1)c1ccccc1`: “inactive”.

On to `COc1ccc(CCNC(=O)CSC(=O)c2ccccc2)cc1OC`, for which the call was inactive. Take `O=C(O)c1cn2c3c(ccc(Cl)c3c1=O)OCC2`: the call was inactive. As to `CCCCN1C2CCCC1CC(NC(=O)C1CCCCC1)C2` (centres undefined), the call was inactive. As to `O=C(NCc1ccco1)C1CC(=O)N(c2cccc(Cl)c2)C1` (centres undefined), the call was inactive. With `O=C(COC(=O)c1ccc(S(=O)(=O)NCc2ccco2)cc1)Nc1ccc(Cl)cn1`, the compound was classed as inactive.

With `COc1ccc(-n2cc(C(=O)c3ccccc3O)cn2)cc1`, the compound was called inactive. To `CCc1ccc(/C=C2\SC(=S)N(CCCC(=O)NC3=NCCS3)C2=O)cc1` belongs “inactive”; to `COc1cccc(C(=O)N2CCN(c3nc4cc(C)cc(C)c4cc3C#N)CC2)c1`, “inactive”. Regarding `CCCSc1ccc([C@@H]2[C@H]3C(=O)N(C)C(=O)[C@H]3[C@]3(C(=O)OC)CCCN23)cc1OC`, the call was inactive. For the compound `CCCn1c(C)cc(C(=O)CN2C(=O)c3ccccc3S2(=O)=O)c1C`, the call was inactive. In the case of `CCSc1nnc(NC(=O)CSc2nnc(-c3c[nH]c4ccccc34)n2CC)s1`, the result was inactive. To `CC(=O)c1ccccc1OCC(=O)Nc1cccc(S(=O)(=O)N2CCCC2)c1` belongs “inactive”.

As to `O=C(CCCN1C(=O)[C@H]2CC=CC[C@H]2C1=O)NCc1nc(-c2ccc(Cl)cc2)no1`, the compound was classed as inactive. With `Cc1cccc(-n2c(O)c(C=Nc3c(C)n(C)n(-c4ccccc4)c3=O)c3ccccc3c2=O)n1`, the compound was called inactive. Next, `COC(=O)C1=C(C)N(c2cc(C)cc(C)c2)/C(=C/c2ccc(O)cc2)C1=O`: “inactive”; `COc1cc(N)c(Cl)cc1C(=O)NC1CCN(Cc2ccccc2)CC1`: “inactive”. Next, `Cc1cccc(Nc2nc(Cl)ncc2F)c1C`: “inactive”. Next, `Cc1ccccc1C(=O)N1CCN(c2ccc(NC(=O)c3cccs3)cc2)CC1`: “inactive”; `COc1cc(OC)cc(C(=O)N[C@H](C(=O)OCC(=O)c2ccc(C)c([N+](=O)[O-])c2)C(C)C)c1`: “inactive”. For `CCOC(=O)Oc1c(OC)cc(C(=O)O[C@@H]2C[C@@H]3CN4CCc5c([nH]c6cc(OC)ccc56)[C@H]4C[C@@H]3[C@H](C(=O)OC)[C@H]2OC)cc1OC`, the compound was classed as inactive. To `CCOC(=O)c1cc(-c2ccccc2)n(CC(=O)Nc2cccc(OC)c2)c1C` belongs “inactive”. Next, `CCOC(=O)c1nc(NCc2ccccc2F)c2ccccc2n1`: “inactive”; `COCCn1c(C)cc(C(=O)COc2ccc(C)nc2[N+](=O)[O-])c1C`: “inactive”. Regarding `COC(=O)c1[nH]c2ccc(C)cc2c1NC(=O)NC1CCCCC1`, the outcome was inactive. Take `CN(CC(=O)Nc1cccnc1)S(=O)(=O)c1ccc(Br)cc1`: the compound was called inactive. To `COc1cc(C2CC(=O)N3CN(Cc4ccccc4)CSC3=C2C#N)ccc1OCc1ccccc1` (centres undefined) belongs “inactive”. To `COc1ccccc1OCc1ccc(C(=O)c2ccccc2)cc1` belongs “inactive”. To `O=C(O)C1CC(=O)N(c2ccc(Br)cc2)C1` (centres undefined) belongs “inactive”; to `CNS(=O)(=O)c1cccc(C(=O)OCC(=O)c2ccc3c(c2)OCCO3)c1`, “inactive”; to `COc1ccc(OC)c2[nH]c(=O)c(CCNC(=O)c3ccc(S(=O)(=O)N(C)C)cc3)cc12`, “inactive”.
